From PubChem BioAssay (NCI) come the findings set out here.

Assay [1] in a line: NCI Yeast Anticancer Drug Screen. Data for the rad50 strain (AID 155).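 Also: 0% = growth of vehicle-only cultures of the same strain.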 To be noted: S. cerevisiae rad50 strain growth inhibition, active compounds read high. An outline of the steps: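 Relative growth inhibition (compound vs vehicle) was measured in yeast with a defined repair-gene alteration.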
Assay [2] in a line: NCI Yeast Anticancer Drug Screen. Data for the mec2-1 strain (AID 157). To be noted: S. cerevisiae mec2-1 strain, active compounds read high. An outline of the steps:
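Cells of the genetically defined mec2-1 yeast strain are incubated with test compound. Inhibition of growth is calculated against vehicle-treated controls.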

Assay [3] can be described thus: NCI Yeast Anticancer Drug Screen. Data for the sgs1 mgt1 strain (AID 161).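 Also: 0% = growth of cultures given vehicle only.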 To be noted: S. cerevisiae sgs1 mgt1 strain, active compounds read high. An outline of the steps:
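Test agents were incubated with a DNA-repair-mutant yeast strain. Growth was then read and compared against vehicle-treated controls.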

The nature of assay [4]: NCI Yeast Anticancer Drug Screen. Data for the cln2 rad14 strain (AID 165).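 Also: 0% = growth equal to vehicle treated cultures.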 To be noted: S. cerevisiae cln2 rad14 strain, active compounds read high. An outline of the steps:
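The screen exposed genetically defined yeast (cln2 rad14) to test compounds and scored growth inhibition relative to vehicle-treated controls.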

Assay [5] is described as follows: NCI Yeast Anticancer Drug Screen. Data for the bub3 strain (AID 167). To be noted: S. cerevisiae bub3 mutant strain, active compounds read high. An outline of the steps: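 Screening used yeast with an engineered genetic alteration affecting cell cycle control. Compound-exposed cultures were compared with vehicle cultures, and reduced growth was taken as inhibition.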

Assay [6] can be described thus: NCI Yeast Anticancer Drug Screen. Data for the mlh1 rad18 strain (AID 175). To be noted: S. cerevisiae mlh1 rad18 strain growth inhibition, active compounds read high. An outline of the steps:
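Compound-treated yeast growth, normalised to vehicle controls. Strain bears defined DNA repair mutations.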

Where [7] appears, read: at 5.0 µM (retest, dose inferred, filed as 0.5).
[8] abbreviates: at 50.0 µM (retest, dose inferred, filed as 5.0).

Compounds without any hit were thinned out: in the full panel of roughly 79,000, 15% have a hit. Values without a mark were called inactive. Activity calls are given as the source filed them. Rule as the data show it: active = growth inhibition above about 70%; inactive = the rest.

For the compound `Brc1ccc2[nH]c3ccccc3c2c1`, the growth inhibition was 2% in assay [1] (setting [7]); 33% in assay [1] (setting [8]); 57.7% in assay [1] (at 50.0 µM); -4% in assay [2] (setting [7]); 67% in assay [2] (setting [8]); 44.9% in assay [2] (at 50.0 µM). The growth inhibition is -3% in assay [3] (setting [7]); 47% in assay [3] (setting [8]); 86.8% (active) in assay [3] (at 50.0 µM); -2% in assay [4] (setting [7]); 65% in assay [4] (setting [8]); 54.2% in assay [4] (at 50.0 µM). The growth inhibition in assay [5] (setting [7]) was 3%; in assay [5] (setting [8]) it was 57%; in assay [5] (at 50.0 µM), 55.2%; in assay [6] (setting [7]), 4%; in assay [6] (setting [8]) it was 75% (active); in assay [6] (at 50.0 µM) it was 90% (active).

`CC(=O)N1CC(C)CC2OC3(CCC4C5CCC6CC(O)CCC6(C)C5C(=O)C4C3C)C(C)C21` (configuration not stated): the growth inhibition in assay [1] (setting [7]) is 10%; in assay [1] (setting [8]) it was 98% (active); in assay [1] (at 50.0 µM), 91.6% (active); in assay [2] (setting [7]), 1%; in assay [2] (setting [8]), 98% (active); in assay [2] (at 50.0 µM), 93.7% (active). Also, the growth inhibition in assay [3] (setting [7]) is 19%; in assay [3] (setting [8]), 97% (active); in assay [3] (at 50.0 µM), 92.6% (active); in assay [4] (setting [7]), 26%; in assay [4] (setting [8]), 98% (active); in assay [4] (at 50.0 µM), 92.5% (active). Further, the growth inhibition in assay [5] (setting [7]) was 14%; in assay [5] (setting [8]), 98% (active); in assay [5] (at 50.0 µM), 92.2% (active); in assay [6] (setting [7]), -20%; in assay [6] (setting [8]) it was 98% (active); in assay [6] (at 50.0 µM), 91.8% (active).

Regarding `COc1ccc2cc(C3CCCC3(C)CC(=O)O)ccc2c1` (configuration not stated), the growth inhibition was 7% in assay [1] (setting [7]); 11% in assay [1] (setting [8]); 57.2% in assay [1] (at 50.0 µM); 11% in assay [2] (setting [7]); 10% in assay [2] (setting [8]); 39.9% in assay [2] (at 50.0 µM). In addition, the growth inhibition was 4% in assay [3] (setting [7]); 8% in assay [3] (setting [8]); 62.1% in assay [3] (at 50.0 µM); 3% in assay [4] (setting [7]); 7% in assay [4] (setting [8]); 11.1% in assay [4] (at 50.0 µM). Further, the growth inhibition in assay [5] (setting [7]) is 2%; in assay [5] (setting [8]), 2%; in assay [5] (at 50.0 µM) it was 3.85%; in assay [6] (setting [7]), 1%; in assay [6] (setting [8]), 9%; in assay [6] (at 50.0 µM), 64.5%.

Consider `C/C=C/C/S(=N\S(=O)(=O)c1ccc(C)cc1)c1ccccc1` (configuration not stated), for which the growth inhibition is 4% in assay [1] (setting [7]); 93% (active) in assay [1] (setting [8]); 96.7% (active) in assay [1] (at 50.0 µM); 4% in assay [2] (setting [7]); 88% (active) in assay [2] (setting [8]); 95.5% (active) in assay [2] (at 50.0 µM). Also, the growth inhibition is 11% in assay [3] (setting [7]); 97% (active) in assay [3] (setting [8]); 81.5% (active) in assay [3] (at 50.0 µM); 1% in assay [4] (setting [7]); 73% (active) in assay [4] (setting [8]); 40.9% in assay [4] (at 50.0 µM). Further, the growth inhibition in assay [5] (setting [7]) was -7%; in assay [5] (setting [8]) it was 97% (active); in assay [5] (at 50.0 µM), 94.7% (active); in assay [6] (setting [7]), 5%; in assay [6] (setting [8]), 95% (active); in assay [6] (at 50.0 µM), 93.3% (active).

Consider `FC(F)(F)c1ccc(Cl)c(NC(=S)SC2CCCCC2)c1`, for which the growth inhibition in assay [1] (setting [7]) was 5%; in assay [1] (setting [8]), 95% (active); in assay [1] (at 50.0 µM), 98.5% (active); in assay [2] (setting [7]), 0%; in assay [2] (setting [8]), 97% (active); in assay [2] (at 50.0 µM), 99.2% (active). Moreover, the growth inhibition was 7% in assay [3] (setting [7]); 99% (active) in assay [3] (setting [8]); 99.3% (active) in assay [3] (at 50.0 µM); -30% in assay [4] (setting [7]); 88% (active) in assay [4] (setting [8]); 98.5% (active) in assay [4] (at 50.0 µM). In addition, the growth inhibition is 0% in assay [5] (setting [7]); 98% (active) in assay [5] (setting [8]); 98.8% (active) in assay [5] (at 50.0 µM); 7% in assay [6] (setting [7]); 97% (active) in assay [6] (setting [8]); 98.4% (active) in assay [6] (at 50.0 µM).

Regarding `C=C1C(=O)OC(CCCCCCCCCCCCC)C1C(=O)O` (configuration not stated), the growth inhibition in assay [1] (setting [7]) was 69%; in assay [1] (setting [8]), 89% (active); in assay [1] (at 50.0 µM), 84% (active); in assay [2] (setting [7]), 93% (active); in assay [2] (setting [8]) it was 89% (active); in assay [2] (at 50.0 µM), 89.5% (active). Also, the growth inhibition was 71% (active) in assay [3] (setting [7]); 84% (active) in assay [3] (setting [8]); 76.3% (active) in assay [3] (at 50.0 µM); 63% in assay [4] (setting [7]); 85% (active) in assay [4] (setting [8]); 85% (active) in assay [4] (at 50.0 µM). Further, the growth inhibition in assay [5] (setting [7]) was 86% (active); in assay [5] (setting [8]), 90% (active); in assay [5] (at 50.0 µM) it was 86.5% (active); in assay [6] (setting [7]), 86% (active); in assay [6] (setting [8]) it was 89% (active); in assay [6] (at 50.0 µM), 80.8% (active).

As to `COC(=O)c1c(C)cccc1C1CN=NC12Cc1ccc(C)c(C)c1C2=O` (configuration not stated), the growth inhibition is 2% in assay [1] (setting [7]); 31% in assay [1] (setting [8]); 61% in assay [1] (at 50.0 µM); 0% in assay [2] (setting [7]); 47% in assay [2] (setting [8]); 43.2% in assay [2] (at 50.0 µM). Besides, the growth inhibition in assay [3] (setting [7]) was 13%; in assay [3] (setting [8]) it was 56%; in assay [3] (at 50.0 µM), 68.5%; in assay [4] (setting [7]), 1%; in assay [4] (setting [8]), 44%; in assay [4] (at 50.0 µM), 54.1%. Further, the growth inhibition in assay [5] (setting [7]) is 8%; in assay [5] (setting [8]), 81% (active); in assay [5] (at 50.0 µM), 78.7% (active); in assay [6] (setting [7]), -1%; in assay [6] (setting [8]) it was 57%; in assay [6] (at 50.0 µM), 72.8% (active).

For `CCN(CC)CCNc1ccc(C)c2oc3ccc(O)cc3c(=O)c12`, the growth inhibition in assay [1] (setting [7]) was 39%; in assay [1] (setting [8]), 96% (active); in assay [1] (at 50.0 µM), 99% (active); in assay [2] (setting [7]) it was 27%; in assay [2] (setting [8]), 29%; in assay [2] (at 50.0 µM) it was 75.5% (active). Further, the growth inhibition in assay [3] (setting [7]) was -1%; in assay [3] (setting [8]), 29%; in assay [3] (at 50.0 µM) it was 81.5% (active); in assay [4] (setting [7]), 1%; in assay [4] (setting [8]), 22%; in assay [4] (at 50.0 µM), 25.1%. Besides, the growth inhibition in assay [5] (setting [7]) was -4%; in assay [5] (setting [8]) it was 41%; in assay [5] (at 50.0 µM) it was 81.7% (active); in assay [6] (setting [7]) it was -1%; in assay [6] (setting [8]) it was 43%; in assay [6] (at 50.0 µM) it was 95.8% (active).

As for `C/C(=N\NC(=O)c1ccc([N+](=O)[O-])cc1)c1ccccc1`, the growth inhibition in assay [1] (setting [7]) is 8%; in assay [1] (setting [8]), -5%; in assay [1] (at 50.0 µM), -2.65%; in assay [2] (setting [7]), -19%; in assay [2] (setting [8]), -1%; in assay [2] (at 50.0 µM), -5.45%. In addition, the growth inhibition is 6% in assay [3] (setting [7]); -6% in assay [3] (setting [8]); 10.3% in assay [3] (at 50.0 µM); 2% in assay [4] (setting [7]); 11% in assay [4] (setting [8]); -7.95% in assay [4] (at 50.0 µM). The growth inhibition in assay [5] (setting [7]) is 9%; in assay [5] (setting [8]), 14%; in assay [5] (at 50.0 µM), 38.8%; in assay [6] (setting [7]) it was 15%; in assay [6] (setting [8]), 26%; in assay [6] (at 50.0 µM) it was -7.2%.
